{"source": "PubChem BioAssay (Tox21)", "note": "Several values for one entry are separate records, joined by “and”; a condition that tells them apart may be missing. Identical values can stand only once. Results filed as inconclusive are left out. Where a call stands in place of a potency, no number is given. Values without a mark were called inactive. Activity calls are given as the source filed them. Calls come from the whole dose curve; as a rule, active = well fitted inhibition curve with a large enough effect in the repeat runs; inconclusive = weak or mixed curves; inactive = no such curve, though single readings can be large or run the other way. Potency is the fitted concentration of half-maximal effect.", "data": [{"experiment": "qHTS assay to identify small molecule antagonists of the thyroid receptor (TR) signaling pathway (AID 743065); note: nearly all actives have a fitted effect of over 55% in size", "conditions": "GH3.TRE-Luc, T3-stimulated luciferase inhibition, 23.5 h; series mostly up to 70.3 µM; activity, negative = inhibition: at the top concentration", "how_it_was_run": "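GH3.TRE-Luc rat pituitary cells carrying two TR response elements driving luciferase were plated for 4 h, given compound plus 1 nM T3 (final), and incubated 23.5 h at 37 C. ONE-Glo luminescence measured reporter inhibition; CellTiter-Fluor fluorescence tracked cytotoxicity.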", "values": [{"smiles": "CN(C)c1nc(=O)n(C2CCCCC2)c(=O)n1C", "Potency": "inactive"}, {"smiles": "Clc1ccc(C(Cl)(Cl)Cl)cc1", "Potency": "inactive"}, {"smiles": "CCOP(=S)(OCC)SCn1c(=O)oc2cc(Cl)ccc21", "Potency": "68.6 µM (active)"}, {"smiles": "COc1ccc(O)c(C(C)(C)C)c1", "Potency": "inactive"}, {"smiles": "CC1=C(C(=O)Nc2ccccc2)SCCO1", "Potency": "inactive"}, {"smiles": "CCCCOCCOC(C)=O", "Potency": "inactive"}, {"smiles": "CNC(=O)Oc1cccc2c1OC(C)(C)C2", "Potency": "inactive"}, {"smiles": "O=NN(c1ccccc1)c1ccccc1", "Potency": "inactive"}, {"smiles": "O=C(O)CF", "Potency": "inactive"}, {"smiles": "CCOP(=S)(OCC)SCSC(C)(C)C", "activity, negative = inhibition": "-3.61% [at 95 µM]"}, {"smiles": "CCOS(=O)(=O)OCC", "Potency": "inactive"}, {"smiles": "ClC(Cl)=C(Cl)C(Cl)=C(Cl)Cl", "Potency": "inactive"}, {"smiles": "CC1(C)Cc2cccc(O)c2O1", "Potency": "inactive"}, {"smiles": "CC(C)COC(=O)c1ccccc1C(=O)OCC(C)C", "Potency": "inactive"}, {"smiles": "N#Cc1cccnc1", "Potency": "inactive"}, {"smiles": "ClC(Cl)(Cl)c1ccccc1", "Potency": "inactive"}, {"smiles": "CCCCOCC1CO1", "note": "(centres undefined)", "Potency": "inactive"}, {"smiles": "CCCCCCCCCCCCCl", "Potency": "inactive"}, {"smiles": "CCC1(c2ccc(N)cc2)CCC(=O)NC1=O", "note": "(centres undefined)", "Potency": "inactive"}, {"smiles": "C=C(C)C#N", "Potency": "inactive"}, {"smiles": "Cc1cccc(N=Nc2ccc(N(C)C)cc2)c1", "Potency": "inactive"}, {"smiles": "O=NN1CCOCC1", "Potency": "inactive"}, {"smiles": "c1ccc2c(c1)Nc1ccccc1S2", "activity, negative = inhibition": "-10.2%"}, {"smiles": "CC[n+]1c(-c2ccccc2)c2cc(N)ccc2c2ccc(N)cc21", "Potency": "23.7 µM (active) and 27.2 µM (active)"}, {"smiles": "COc1ccc(C=O)cc1OC", "Potency": "inactive"}, {"smiles": "CC(C)Nc1nc(Cl)nc(NC(C)C)n1", "Potency": "inactive"}, {"smiles": "O=[N+]([O-])/N=C1\\NCCN1Cc1ccc(Cl)nc1", "Potency": "inactive"}, {"smiles": "CCOC(=O)c1ccccc1N", "Potency": "inactive"}, {"smiles": "CN(C)P(=O)(N(C)C)N(C)C", "Potency": "inactive"}]}]}
